In the library only some 1.8% were active in any assay of this set; here they are far more common.
Myeloid diff MLP: compounds promoting myeloid differentiation | calls only at 10 µM | ER-HoxA9 myeloid progenitors, lysozyme-GFP differentiation, flow cytometry | 360,000 tested, 1% active;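 active = normalized GFP-positive differentiation at or above the plate's own cutoff, the solvent-only control mean plus 3 SD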;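 also: cells exposed to compound for four days before flow analysis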
GC-A act: GC-A (human) enzyme activation; P16066; HEK293 GC-A cells, cGMP TR-FRET, EC30 ANP; 0% at EC30 ANP, 100% saturating ANP; activation, % at 10 µM; 370,000 tested, 0.14% active; in the data active = activation above about 40%
GC-B act: GC-B (human) receptor activation. activation, % at 10 µM. 370,000 tested, 0.11% active. HEK293-GC-B cells, CNP EC30, cGMP TR-FRET; 0% at EC30 CNP, 100% saturating CNP. P20594;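 active = activation at 10 µM reaching about 35% in either raw or pattern-adjusted values, limit read from the data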
Target sequence (P20594 whole entry, looked up): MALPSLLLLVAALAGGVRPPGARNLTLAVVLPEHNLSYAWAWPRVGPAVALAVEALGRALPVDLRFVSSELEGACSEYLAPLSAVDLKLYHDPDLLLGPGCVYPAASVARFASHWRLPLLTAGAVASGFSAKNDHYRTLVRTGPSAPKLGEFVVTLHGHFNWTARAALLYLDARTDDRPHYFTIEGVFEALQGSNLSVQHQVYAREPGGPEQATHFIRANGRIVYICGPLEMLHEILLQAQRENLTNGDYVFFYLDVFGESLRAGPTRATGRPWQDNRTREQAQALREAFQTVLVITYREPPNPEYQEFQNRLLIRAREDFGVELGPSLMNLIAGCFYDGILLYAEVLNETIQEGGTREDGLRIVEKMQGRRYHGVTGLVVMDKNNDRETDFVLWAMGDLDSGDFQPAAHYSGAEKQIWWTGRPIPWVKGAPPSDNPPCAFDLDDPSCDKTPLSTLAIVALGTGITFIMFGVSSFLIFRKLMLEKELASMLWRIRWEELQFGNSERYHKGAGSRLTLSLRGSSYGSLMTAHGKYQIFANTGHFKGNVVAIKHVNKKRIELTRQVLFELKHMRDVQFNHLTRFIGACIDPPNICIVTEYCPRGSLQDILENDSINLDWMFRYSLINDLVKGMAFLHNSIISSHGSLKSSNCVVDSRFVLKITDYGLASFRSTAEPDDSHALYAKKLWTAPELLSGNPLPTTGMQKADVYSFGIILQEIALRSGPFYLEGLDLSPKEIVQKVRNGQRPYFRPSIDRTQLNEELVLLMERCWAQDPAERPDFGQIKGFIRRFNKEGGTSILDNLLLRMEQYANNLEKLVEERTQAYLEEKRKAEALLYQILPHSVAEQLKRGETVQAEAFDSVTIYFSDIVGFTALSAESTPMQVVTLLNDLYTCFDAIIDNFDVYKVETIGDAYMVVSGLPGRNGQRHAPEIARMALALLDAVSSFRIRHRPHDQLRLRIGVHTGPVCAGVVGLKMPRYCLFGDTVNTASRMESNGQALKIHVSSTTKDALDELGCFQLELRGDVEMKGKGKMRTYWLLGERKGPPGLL
Granule exo inh: blocks lytic granule exocytosis. TALL-104 LAMP-1 surface exposure, flow cytometry; cells stimulated with thapsigargin and PMA. inhibition, % at 10 µM. 360,000 tested, 0.66% active. AID 651702;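 active = inhibition above about 55%, limit read from the data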
* = called active by the depositor; i = inactive; ? = inconclusive; . = not tested or not shown; + = active, no number; ! = not confirmed by another sample.

SMILES	Myeloid diff MLP	GC-A act	GC-B act	Granule exo inh
Clc1ccc(C(Cn2ccnc2)OCc2c(Cl)cccc2Cl)c(Cl)c1 (centres undefined)	+	-7	0	11
COc1ccccc1CN(C)C(=O)C1CCCN(c2nc3ccccc3o2)C1 (centres undefined)	.	0	-8	.
CC1C(=O)N(Cc2cn(Cc3ccco3)nn2)CCS(=O)(=O)N1Cc1ccc(-c2ccccc2Cl)cc1 (centres undefined)	i	13	-2	4
CCOC(=O)C1CCC(CN(Cc2ccccc2C)S(=O)(=O)c2ccc([N+](=O)[O-])cc2)CC1 (centres undefined)	+	-4	-1	3
NC(=O)c1ccc(C(F)(F)F)cn1	i	2	0	0
Cc1ccc(NC(=O)COC(=O)CCC(=O)c2cccs2)c(C)c1	+	4	1	-1
Cc1cc(N/N=C/c2ccc(O)c(C)c2O)nc(-c2ccccc2O)n1	i	-9	-5	80*
Cc1ccccc1-c1nnc(SCC(=O)Nc2ccc3c(c2)OCCO3)n1N	+	1	1	0
COC(=O)[C@@]12CCCCC3=C1N(CCC3)C(=O)[C@H]2CC(=O)NCCCCc1ccccc1	.	-1	-1	.
CCN1CCN(c2cc(C)c3cc(NC(=S)N4CCCC(C)C4)ccc3n2)CC1 (centres undefined)	+	-1	-2	12
CSc1nc2ccc(NC(=O)C3CC(=O)N(Cc4ccccc4)C3)cc2s1 (centres undefined)	+	-2	-15	-3
CC[n+]1c(/C=C/Nc2ccccc2)oc2ccccc21	+	-1	-2	6
CC(C)(C)C(=O)NC1CCCCN(Cc2ccc(Cl)cc2)C1=O (centres undefined)	.	-1	6	.
N#Cc1c(N)n(-c2ccc(N)cc2)c2nc3ccccc3nc12	i	-4	-7	4
CCOC(=O)c1c(SCCN2CCCC2)n(-c2ccccc2)c(=S)n(-c2ccccc2)c1=O	?	-22	-12	73*
CCCCn1c(SCC(=O)c2ccc(O)cc2O)nc2cc(S(N)(=O)=O)ccc21	i	-2	-10	14
CCOc1ccccc1NC(=O)Cn1[nH]c(=O)c2ccccc2c1=O	i	.	.	3
O=C1CSC(=S)N1N=Cc1c(F)cccc1Cl	i	-6	3	8
COc1ccc(CNCC#Cc2ccccc2)cc1	.	1	1	.
CN(C)CCNC(=O)c1sc2nc(-c3ccccc3)cc(C(F)(F)F)c2c1N	+	-6	-14	20
CCN1/C(=C\c2ccc3cc(C)ccc3[n+]2CC)Sc2cc(C)c(C)cc21	?	-9	2	73*
O=C1NC(Cc2ccc(O)cc2)c2nc3ccc(Cl)cc3c(=O)n2-c2cc3ccccc3cc21 (centres undefined)	i	-1	57*	1
CCC(C)n1cnc2c(c1=O)c1nc3ccccc3nc1n2Cc1ccc(OC)cc1 (centres undefined)	i	53*	54*	0
CNC(=S)N/N=C/c1cn(Cc2c(F)cccc2Cl)c2ccccc12	i	29	31	4
O=C(NCCc1ccccc1)OCc1cn(Cc2c(F)cccc2F)nn1	.	3	0	.
SMILES	Myeloid diff MLP	GC-A act	GC-B act	Granule exo inh
Cc1cccc2sc(NC(=O)CN(C)S(=O)(=O)c3cccs3)nc12	i	42*	-1	-3
C=CCN=C1NC(c2ccc(Cl)cc2)C(C(=O)OC)=C(C)N1Cc1cccc(C(F)(F)F)c1 (centres undefined)	.	-27	-24	.
CCCCn1c(=N)n(CC(O)COc2cccc(C)c2)c2ccccc21 (centres undefined)	+	-24	-19	6
COc1ccc(CN(C)CC2CCCN(CCc3ccc(Cl)cc3)C2)cc1OC (centres undefined)	i	-9	-4	14
COc1cccc(N=C2SC(C(=O)Nc3ccccc3F)CC(=O)N2C)c1 (centres undefined)	i	1	1	-2
CC(C)C(=O)Nc1cccc(C(=O)OCC(=O)c2ccc(Cl)cc2Cl)c1	i	59*	-5	0
O=C(N[C@@H]1CC[C@@H](CCNS(=O)(=O)c2ccc(Cl)cc2)O[C@@H]1CO)c1cccnc1	i	0	1	0
COc1ccccc1C(=O)Nc1ccccc1N1CCCCC1	i	-7	8	67*
C[C@@H]1CCN(C2CC2)S(=O)(=O)c2c(cccc2N2CCC[C@H]2CO)O1	.	-2	1	.
FC(F)(F)c1ccccc1CN1CCN(C2CCCCCC2)CC1	i	-4	4	0
CCS(=O)(=O)Nc1cccc(C2=NN(S(C)(=O)=O)C(c3ccccc3)C2)c1 (centres undefined)	i	0	2	2
CC[n+]1c(/C=C/c2ccc(OC(C)=O)c(OC)c2)ccc2ccccc21	i	-12	-5	2
CCN(CC)S(=O)(=O)c1cc(NC(=O)C(C)N2CCc3ccccc32)ccc1C (centres undefined)	+	-2	4	24
COc1ccc(CN2C(=O)[C@@](O)(c3cccn3C)c3cc(Br)ccc32)cc1	.	-10	-12	.
CCOC(=O)Cn1ccc(NC(=O)c2ccc(F)cc2)n1	i	50*	-10	12
CCOC1CCCc2oc(-c3ccc(OC)cc3)c(C#CCCO)c21 (centres undefined)	i	3	-4	-3
N#CCc1nc2ccc(S(=O)(=O)N3CCOCC3)cc2s1	+	4	-4	-7
Cc1nc2nc(-c3cccnc3)[nH]n2c(=O)c1C	i	-3	3	-2
NC(=O)c1cccc(-c2coc3c(C(=O)NC4CCCCC4)cccc23)c1	i	30	35*	0
N#CC1CC(c2ccc([N+](=O)[O-])cc2)=NN1c1ccc([N+](=O)[O-])cc1 (centres undefined)	+	0	-1	0
CCC(COC)Oc1cc(NCc2ccccc2)c2ncn(C(C)C)c2c1 (centres undefined)	i	28	57*	-7
Cn1c2ccccc2c2cnn(CC(=O)Nc3ccc(F)cc3F)c(=O)c21	+	-4	4	1
COc1cccc(-n2nnnc2S(C)(=O)=O)c1	?	.	.	80*
COC(=O)C[C@@H]1CC[C@H]2[C@@H](COc3ccc(NC(=O)Nc4ccccc4Cl)cc3C(=O)N2C)O1	.	6	-1	.
Cc1nn(C)cc1NC(=O)C[C@H]1CC[C@H]2[C@@H](COc3ccc(NC(=O)Nc4ccccc4)cc3C(=O)N2C)O1	.	1	1	.
SMILES	Myeloid diff MLP	GC-A act	GC-B act	Granule exo inh
N=c1c(C(=O)NC2CCCCC2)cc2c(=O)n3ccccc3nc2n1Cc1ccccc1	i	20	14	5
COc1ccc(-n2c(C)cc(/C=C3/SC(=S)N(C)C3=O)c2C)cc1	+	-4	-4	-5
COc1ccc(NC(=O)COc2ccccc2)cc1Cl	.	-1	-1	-4
O=C(COC(=O)c1cccc2ccccc12)Nc1ncc(C(F)(F)F)cc1Cl	+	3	3	2
N#Cc1c(Nc2ccc(Cl)cc2)s[nH]c1=O	i	3	0	83*
CN(C(=O)c1cccc(NC(=O)Cc2cccc(NC(=O)C3CCCN(C(=O)CCc4ccccc4)C3)c2)c1)C1CCC1 (centres undefined)	i	0	0	-6
COC(=O)c1c(C)[nH]c(C)c1C(=O)c1ccccc1Cc1ccccc1	+	-4	-6	-3
CCn1c(/C=C/c2c[nH]c3ccccc23)nc2ccccc2c1=O	i	-6	4	0
